Rows were chosen to be rich in hits. Some 13% of all compounds tested hit in one or more screens of this group.
MARV entry inh: qHTS for inhibitors of binding or entry into cells for Marburg Virus. Potency, µM (highest dose often 37.8 µM), without a hit: top-dose activity change, negative = inhibition, actives largely listed as inhibitors. Marburg virus pseudotyped entry inhibition, cell reporter. 1.8% of 300,000 active; calls by dose curve; tested in HEK293 cells; further: potency means the concentration at half of the fitted maximal effect; on the % scale 0 is the no-effect control and ±100 the full control effect
FMDV inh: High Throughput Screening for Foot and Mouth Disease Virus Antivirals | FMDV antiviral cell-based qHTS | Potency, µM (titrated, usually from 57.9 µM), for the others: top-dose activity change, negative = inhibition, actives largely listed as inhibitors | 1.2% of 410,000 active | AID 1159524, 2015; calls by dose curve; tested in HEK293T cells; further: read-out not given here; potency means the concentration at half of the fitted maximal effect; on the % scale 0 is the no-effect control and ±100 the full control effect; nearly all actives have a fitted effect of over 45% in size
HCV inh: qHTS Assay for Inhibitors of Hepatitis C Virus (HCV); Huh7.5.1 HCVcc-Cre infection, luciferase reporter, 44 h; Potency, µM (top dose mostly 41.8 µM), for the others: top-dose activity change, negative = inhibition, usual class: inhibitors; 3.4% of 340,000 active; active means well fitted inhibition curve with a large enough effect; inconclusive means small, poorly fitted or top-dose-only effect, or another doubt; inactive means no such curve, though single readings can be large or run the other way; further: potency means the concentration at half of the fitted maximal effect; on the % scale 0 is the no-effect control and ±100 the full control effect
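Infectious HCV cell culture screen: compound-treated cells (1,000/well, pre-plated 4 h) are infected with HCVcc-Cre at roughly 0.5 moi and grown 44 h. Infection is quantified by luciferase signal after 15 min substrate incubation at room temperature.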
Shiga inhibitor: A qHTS for Small Molecule Inhibitors of Shiga Toxin. 9.2% of 290,000 active. AID 2315, 2010. Vero cells, Shiga toxin protein synthesis inhibition reporter. inhibition, % at 38.7 µM; in the data active means inhibition mostly above about 28%, no sharp cut-off; inactive means mostly below about 43%; further: 0% is about no effect
Lassa entry inh: qHTS for Inhibitors of binding or entry into cells for Lassa Virus. Lassa virus pseudotype entry inhibition, cell reporter. 1.2% of 300,000 active. AID 540256, 2011. Potency, µM (top dose mostly 37.9 µM), for the others: at the highest dose activity change, negative = inhibition, actives largely listed as inhibitors; calls by dose curve; tested in HEK293 cells; further: potency means the concentration at half of the fitted maximal effect; on the % scale 0 is the no-effect control and ±100 the full control effect; nearly all actives have a fitted effect of over 50% in size
Cycloheximide cs: Cycloheximide Counterscreen for Small Molecule Inhibitors of Shiga Toxin; cell reporter, cycloheximide protein synthesis inhibition counterscreen; AID 2314, 2010; max response, %; 12% of 300,000 active; in the data active means max response mostly above about 13%, no sharp cut-off; inactive means mostly below about 14%; further: read at 38.3 µM for the half of the compounds with a filed dose; 0% is about no effect
Active calls of the source: *; u = inconclusive; x = not tested or not shown; + = active, no number; [ ] = remark or other dose.

SMILES	MARV entry inh	FMDV inh	HCV inh	Shiga inhibitor	Lassa entry inh	Cycloheximide cs
Cc1ccc(S(=O)(=O)N(C)C)cc1NC(=O)COC(=O)CC1CCCC1	18%	-27%	2%	x	7%	x
CNC(=O)c1ccc(NC(=O)/C=C/c2cccc(F)c2)cc1	x	47%	-8%	64	x	27*
Cc1ccc(C(=O)NCC(=O)NC2CCCCCC2)cc1	8%	55%	-4%	26*	25%	+
COc1cc(/C=N/Nc2ccnc(=O)[nH]2)ccc1O	x	4%	10%	67	x	32*
CC(C)C(=O)Nc1ccc(NC(=S)NC(=O)c2ccccc2F)cc1	-15%	13%	u	30	u	15*
Nc1c2c(nc3ccc(Br)cc13)N(c1ccccc1)CC2	1%	x	7.1µM*	34	7%	13
CCOC(=O)CC(NC(=O)Cn1nnc(-c2ccc(C(F)(F)F)cc2)n1)c1ccc(OC)cc1 (centres undefined)	-23%[46.1 µM]	-21%	x	x	-11%[46.1 µM]	x
Cc1oc2ccc(OC(=O)N3CCOCC3)cc2c1C(=O)OC(C)C	-24%	u	-20%	-4	-15%	-6
CN1CCC(NC(=O)c2cc(-c3cccc(Br)c3)nc3ccccc23)CC1	10µM*	-5%	11µM*	-8	u	-3
Cc1ccc(S(=O)(=O)N(C)C[C@@H]2Oc3ncc(Br)cc3C(=O)N([C@H](C)CO)C[C@H]2C)cc1	x	0%	x	x	x	x
Cc1ccc(-c2nc3sc4c(c3c(=O)n2N)CCCC4)cc1	u	-4%	u	38	u	59*
CCc1nnc(NC(=O)c2ccc3ncsc3c2)s1	x	38%	3%	47*	x	18*
COc1ccc(/C=C(\C#N)c2nc3ccc(C)cc3[nH]2)cc1Oc1ccc(C(F)(F)F)cc1[N+](=O)[O-]	-28%	0%	u	-12	19%	12
Cc1cc(C(F)(F)F)n2nc(-c3sccc3-n3cccc3)cc2n1	-12%	0%	-24%	-14	-5%	-2
CC(C)CC(=NNC(=O)c1ccncc1)c1cc(Cl)ccc1O	u	u	2.5µM*	x	3.2µM*	x
O=[N+]([O-])c1ccc2c(c1)nc1n2CCN(c2ccccc2)C1	x	-14%	-23%	29*	x	37*
C/C(=N\Nc1ccc(Cl)c(C(=O)O)c1)c1cccs1	u	2%	2%	90*	19%[46.1 µM]	32*
O=C(Nc1ccc(Cl)cc1)Nc1cccc(C(=O)O)c1	0.92µM*	8.9µM*	19%	110*	0.33µM*	52*
Cc1ccc(S(=O)(=O)c2cn(CC(=O)Nc3cccc(Cl)c3)c3ccccc3c2=O)cc1	u	32%	x	x	-12%[46.1 µM]	x
CC(=O)c1ccccc1OCCOCCOCCOc1ccccc1C(C)=O	-5%	u	u	-10	-16%	-1
CCSc1ccccc1C(=O)N1CCN(c2ccc([N+](=O)[O-])cc2)CC1	u	u	10µM*	5	u	-4
Cc1ccc(C)c(NC(=S)NCc2cccn2C)c1	1%	x	u	-10	x	-3
O=C(NC(=S)Nc1ccc(CN2CCOCC2)cc1)c1ccc([N+](=O)[O-])cc1Cl	u	-22%	-19%	33	13%[46.1 µM]	26*
CCN(CC)CCC(c1ccc(OC)cc1)c1c(OC)cc(OC)c2c(C)cc(=O)oc12 (centres undefined)	x	x	x	124*	x	53*
CC(C)c1ccc(NC(=O)COC(=O)/C=C/c2cccc([N+](=O)[O-])c2)cc1	2%	3%	6%	9	5%	-1
SMILES	MARV entry inh	FMDV inh	HCV inh	Shiga inhibitor	Lassa entry inh	Cycloheximide cs
COC(=O)CN(c1ccccc1[N+](=O)[O-])S(=O)(=O)c1ccccc1	-12%[46.1 µM]	20%	8%	-5	10%	-2
COCCC1CCCCN1C(=O)c1cc(COc2cccc(C(C)=O)c2)on1 (centres undefined)	-28%[46.1 µM]	-5%	u	76*	4%[46.1 µM]	34*
CCC(C(=O)Nc1nccs1)c1ccccc1 (centres undefined)	-11%	-16%	21%	10	-1%	-1
COc1cccc(NC(=O)CSc2cccc[n+]2[O-])c1	x	17%	7%	x	x	x
CC(=O)Nc1ccc(Oc2sc(C(=O)c3ccccc3)c(N)c2C#N)cc1	u	u	u	-17	0.89µM*	-5
Cc1ccc(NC(=S)N2CCC(c3ccccc3)C2)c(Cl)c1 (centres undefined)	u	2%	3%	72*	10µM*	19
O=C(Cn1cnc2scc(-c3ccccc3)c2c1=O)NCc1ccco1	x	-7%	-9%	-6	x	7
CC(=O)Nc1ccc(NC(=O)Cc2ccc(F)cc2)cc1	x	x	x	-2	x	4
CCc1nnc(NC(=O)C2CCCCC2)s1	-3%	28%	8%	13	17%	39*
Cc1ccc(NC(=O)Nc2ccccc2)cc1[N+](=O)[O-]	10%	13%	u	146*	16%	52*
CC(C)(C)NCCOc1ccc2ccccc2c1	u	-12%	-18%	-6	-3%	4
O=C(NCc1ccccc1)c1cccc(COc2ccc3c(c2)CCC3)c1	u	-10%	-9%	120*	u	104*
CCN(CC)CCN1C(=O)C(=O)/C(=C(/O)c2ccc3c(c2)CC(C)O3)C1c1ccc(OC)cc1 (centres undefined)	-23%[46.1 µM]	-16%	3%	1	-17%[46.1 µM]	3
Cc1c(Cl)cccc1N1CCn2c1nc1c2c(=O)n(CC(=O)O)c(=O)n1C	-4%[46.1 µM]	-27%	x	x	u	x
CCOc1ccc(NC(=O)c2ccccc2-c2ccccc2C(=O)O)cc1	1%	54%	18%	x	4%	x
CCNC(=S)Nc1cc(OCC)c(NC(=O)c2cccs2)cc1OCC	u	-24%	u	-9	-9%	5
Cc1ccc(Nc2c(-c3cccs3)nc3nc(C)cc(C)n23)cc1	28%[46.1 µM]	21%	x	x	u	x
Fc1ccc(-c2nc3cnccn3c2NC2CCCC2)cc1	x	-26%	14µM*	-2	x	-4
Cc1ccc(Cn2ncc3c4sc(C)cc4n(C)c3c2=O)cc1	x	x	x	-11	x	8
CNC(=S)N/N=C(\C)c1cccc(C(F)(F)F)c1	x	14%	u	-7	x	-3
c1coc(-c2nnc(-c3ccco3)nn2)c1	16%[46.1 µM]	12%	19%	43*	25%	47*
CCOC(=O)C1CCN(C(=O)c2ccc(OCC(=O)Nc3cccc(C(F)(F)F)c3)c(OC)c2)CC1	u	u	2.8µM*	x	u	x
COc1ccccc1CNC(=O)CCCc1ccccc1	1%	-4%	-5%	65*	2%	23*

Assay outcomes from PubChem BioAssay.
